According to PubChem BioAssay AID1159580 (chemical genetic matrix, 2015):
“And” between values parts separate entries of the source, which are not always exact repeats. Identical values can stand only once. About 2,000 (36%) of roughly 5,500 compounds were called active. Another 18% or so got no clear call; they are omitted. Some of the results follow. A number with no mark means an inactive call. No stated cut-off is given here; in the data, active means normalized growth mostly below about 0.91 (no sharp cut-off); inconclusive means no clear call, values can overlap the other calls; inactive means mostly above about 0.92.

Experiment: chemical genetic growth profiling, strain panel (AID 1159580);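 further: tested at 20 µM; growth read once vehicle control cultures reached saturation at 30 °C; 1 = growth at the plate median or of vehicle wells; lower values mean less growth of the strain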
Settings: S. cerevisiae deletion strains, growth OD

COc1cc2ccc(=O)oc2c(O)c1O showed a normalized growth (locus YBR021W, strain FUR4, hits give low values) of 1.03, a normalized growth (locus YBR229C, strain ROT2, hits give low values) of 0.957 and a normalized growth (locus YCL029C, strain bik1, hits give low values) of 1.01. The normalized growth (locus YDL035C, strain GPR1, hits give low values) was 1.01, the normalized growth (locus YDL074C, strain BRE1, hits give low values) was 1.05 and the normalized growth (locus YDL101C, strain DUN1, hits give low values) was 0.984. It also gave a normalized growth (locus YDL185W, strain tfp1, hits give low values) of 0.983, a normalized growth (locus YDL192W, strain arf1, hits give low values) of 1 and a normalized growth (locus YDR101C, strain arx1, hits give low values) of 1.01. It also gave a normalized growth (locus YDR162C, strain NBP2, hits give low values) of 0.934, a normalized growth (locus YDR318W, strain mcm21, hits give low values) of 0.992 and a normalized growth (locus YDR388W, hits give low values) of 1. It also gave a normalized growth (locus YDR502C, strain sam2, hits give low values) of 0.986, a normalized growth (locus YEL061C, strain CIN8, hits give low values) of 0.995 and a normalized growth (locus YER110C, hits give low values) of 0.995. It also gave a normalized growth (locus YER155C, strain BEM2, hits give low values) of 1.03, a normalized growth (locus YER167W, strain BCK2, hits give low values) of 1.01 and a normalized growth (locus YGL078C, strain dbp3, hits give low values) of 1.01. For the same compound, the normalized growth (locus YGL086W, strain mad1, hits give low values) was 1.04, the normalized growth (locus YGL248W, strain PDE1, hits give low values) was 0.979 and the normalized growth (locus YGR078C, strain PAC10, hits give low values) was 0.98. For the same compound, the normalized growth (locus YGR135W, strain pre9, hits give low values) was 0.966, the normalized growth (locus YGR252W, strain gcn5, hits give low values) was 0.959 and the normalized growth (locus YHR030C, strain SLT2, hits give low values) was 1.01 and 1.04. For the same compound, the normalized growth (locus YHR079C, strain IRE1 (second series), hits give low values) was 0.996, the normalized growth (locus YHR079C, strain IRE1, hits give low values) was 1.03 and the normalized growth (locus YHR094C, strain hxt1, hits give low values) was 0.987. For the same compound, the normalized growth (locus YHR129C, strain ARP1, hits give low values) was 0.995, the normalized growth (locus YHR200W, strain rpn10, hits give low values) was 0.988 and the normalized growth (locus YIL066C, strain RNR3, hits give low values) was 0.996. The normalized growth (locus YIL073C, strain SPO22, hits give low values) was 0.997, the normalized growth (locus YIL125W, strain kgd1, hits give low values) was 1 and the normalized growth (locus YIR030C, strain dcg1, hits give low values) was 1. The normalized growth (locus YJL095W, strain BCK1, hits give low values) was 0.956 and 1.01, the normalized growth (locus YJL134W, strain LCB3, hits give low values) was 1 and the normalized growth (locus YJL168C, strain set2, hits give low values) was 0.992. It also gave a normalized growth (locus YJL187C, strain SWE1 (second series), hits give low values) of 0.991, a normalized growth (locus YJR043C, strain POL32, hits give low values) of 1.01 and a normalized growth (locus YJR066W, strain TOR1, hits give low values) of 0.978. For the same compound, the normalized growth (locus YJR075W, strain HOC1, hits give low values) was 1.01, the normalized growth (locus YKL009W, strain mrt4, hits give low values) was 1.13 [resistant] (active) and the normalized growth (locus YKL068W, hits give low values) was 0.982. It also gave a normalized growth (locus YKL085W, strain MDH1 (second series), hits give low values) of 1, a normalized growth (locus YKL085W, strain MDH1, hits give low values) of 1 and a normalized growth (locus YKR001C, strain vps1, hits give low values) of 1. The normalized growth (locus YLR039C, strain RIC1, hits give low values) was 1, the normalized growth (locus YLR058C, strain SHM2, hits give low values) was 1 and the normalized growth (locus YLR102C, strain apc9, hits give low values) was 1. The normalized growth (locus YLR113W, strain HOG1, hits give low values) was 0.984, the normalized growth (locus YLR262C, strain YPT6, hits give low values) was 0.955 and the normalized growth (locus YLR268W, strain sec22, hits give low values) was 1.03. For the same compound, the normalized growth (locus YLR330W, strain CHS5, hits give low values) was 1, the normalized growth (locus YLR342W, strain FKS1 (second series), hits give low values) was 1.06 and the normalized growth (locus YLR371W, strain rom2, hits give low values) was 0.981. It also gave a normalized growth (locus YLR418C, strain cdc73, hits give low values) of 0.971, a normalized growth (locus YML016C, strain PPZ1, hits give low values) of 0.996 and a normalized growth (locus YML032C, strain rad52, hits give low values) of 1.01. The normalized growth (locus YML124C, strain tub3, hits give low values) was 0.997, the normalized growth (locus YMR078C, strain ctf18, hits give low values) was 0.991 and the normalized growth (locus YMR223W, strain ubp8, hits give low values) was 1.01. For the same compound, the normalized growth (locus YMR307W, strain GAS1, hits give low values) was 1.05, the normalized growth (locus YNL067W, strain RPL9B, hits give low values) was 0.983 and the normalized growth (locus YNL128W, strain TEP1, hits give low values) was 0.96. For the same compound, the normalized growth (locus YNL183C, strain NPR1, hits give low values) was 0.976, the normalized growth (locus YNL233W, strain BNI4, hits give low values) was 1 and the normalized growth (locus YNL250W, strain rad50, hits give low values) was 1. It also gave a normalized growth (locus YNL271C, strain bni1, hits give low values) of 1, a normalized growth (locus YNL298W, strain CLA4, hits give low values) of 0.997 and a normalized growth (locus YNL307C, strain MCK1, hits give low values) of 1.01. The normalized growth (locus YNL322C, strain KRE1, hits give low values) was 0.99, the normalized growth (locus YNR052C, strain pop2, hits give low values) was 0.993 and the normalized growth (locus YOL006C, strain TOP1, hits give low values) was 1.11. It also gave a normalized growth (locus YOL012C, strain htz1) of 0.802, a normalized growth (locus YOL147C, strain pex11, hits give low values) of 1.01 and a normalized growth (locus YOR061W, strain CKA2, hits give low values) of 0.988. The normalized growth (locus YOR069W, strain VPS5, hits give low values) was 1.01, the normalized growth (locus YOR136W, strain idh2, hits give low values) was 1.01 and the normalized growth (locus YOR144C, strain elg1, hits give low values) was 0.994. It also gave a normalized growth (locus YOR184W, strain ser1, hits give low values) of 0.983, a normalized growth (locus YOR231W, strain MKK1, hits give low values) of 1.01 and a normalized growth (locus YOR316C, strain cot1, hits give low values) of 0.997. It also gave a normalized growth (locus YPL256C, strain CLN2, hits give low values) of 1.03, a normalized growth (locus YPR119W, strain clb2, hits give low values) of 0.991 and a normalized growth (locus YPR141C, strain kar3, hits give low values) of 0.997. For the same compound, the normalized growth (locus YPR163C, strain tif3, hits give low values) was 0.985, the normalized growth (locus YPR167C, strain met16, hits give low values) was 0.994 and the normalized growth (strain wtn01, hits give low values) was 1.03.
